Screening data from PubChem.
GRK2 aptamer HTS = human GRK2 inhibition via aptamer displacement; bead flow cytometry, FAM-aptamer displacement from GRK2; inhibition of aptamer binding, % at 10 µM; actives 0.59% (n = 330,000); AID 488847;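 active means inhibition of aptamer binding above 40%, roughly 3 SD of noise, on plates passing a quality check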;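 further: median bead fluorescence of bound FAM aptamer so fluorescent compounds give negative values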
PKD1 kinase inh = PKD1 (human) kinase inhibition; inhibition, % (test concentration not listed); PKD1 kinase fluorescence polarization assay; actives 0.056% (n = 200,000)
LANA-H2B inh = blocks KSHV LANA binding to histone H2A/H2B. cell-free LANA-H2A/H2B peptide, fluorescence polarization. actives 0.6% (n = 320,000). inhibition, % (no concentration beside the values); in the data active means inhibition mostly above about 10%, no sharp cut-off; inactive means mostly below about 6.7%
VLA-4 inh = inhibition in a human VLA-4 binding assay | VLA-4 expressing cells, ligand binding flow cytometry | inhibition, % (about 7 µM as worked out from the volumes in the protocol) | P13612 | AID 2557 | actives 0.2% (n = 330,000)
HDAC3 inhib = inhibitors of human histone deacetylase 3. actives 0.15% (n = 320,000). inhibition, % at 8.3 µM. recombinant HDAC3, fluorogenic peptide/trypsin coupled, fluorescence. O15379; in the data active means inhibition above about 26%, passing the limit was not always enough; inconclusive means no clear call, values can overlap the other calls
DSG3 Ab inh = inhibitors of pemphigus antibody binding to human desmoglein-3. P32926. DSG3-coupled beads, scFv-anti-DSG3-GFP binding, flow cytometry; active compounds read low. binding (percent of control), % at 10 µM. actives 0.48% (n = 310,000). AID 588358;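 active means binding more than 3 SD below its plate's average and above zero; inconclusive means below that plate limit but binding exactly zero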;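 further: hits lower antibody fragment binding to DSG3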
Target sequence (P32926 whole entry, looked up, the tested form may be a part): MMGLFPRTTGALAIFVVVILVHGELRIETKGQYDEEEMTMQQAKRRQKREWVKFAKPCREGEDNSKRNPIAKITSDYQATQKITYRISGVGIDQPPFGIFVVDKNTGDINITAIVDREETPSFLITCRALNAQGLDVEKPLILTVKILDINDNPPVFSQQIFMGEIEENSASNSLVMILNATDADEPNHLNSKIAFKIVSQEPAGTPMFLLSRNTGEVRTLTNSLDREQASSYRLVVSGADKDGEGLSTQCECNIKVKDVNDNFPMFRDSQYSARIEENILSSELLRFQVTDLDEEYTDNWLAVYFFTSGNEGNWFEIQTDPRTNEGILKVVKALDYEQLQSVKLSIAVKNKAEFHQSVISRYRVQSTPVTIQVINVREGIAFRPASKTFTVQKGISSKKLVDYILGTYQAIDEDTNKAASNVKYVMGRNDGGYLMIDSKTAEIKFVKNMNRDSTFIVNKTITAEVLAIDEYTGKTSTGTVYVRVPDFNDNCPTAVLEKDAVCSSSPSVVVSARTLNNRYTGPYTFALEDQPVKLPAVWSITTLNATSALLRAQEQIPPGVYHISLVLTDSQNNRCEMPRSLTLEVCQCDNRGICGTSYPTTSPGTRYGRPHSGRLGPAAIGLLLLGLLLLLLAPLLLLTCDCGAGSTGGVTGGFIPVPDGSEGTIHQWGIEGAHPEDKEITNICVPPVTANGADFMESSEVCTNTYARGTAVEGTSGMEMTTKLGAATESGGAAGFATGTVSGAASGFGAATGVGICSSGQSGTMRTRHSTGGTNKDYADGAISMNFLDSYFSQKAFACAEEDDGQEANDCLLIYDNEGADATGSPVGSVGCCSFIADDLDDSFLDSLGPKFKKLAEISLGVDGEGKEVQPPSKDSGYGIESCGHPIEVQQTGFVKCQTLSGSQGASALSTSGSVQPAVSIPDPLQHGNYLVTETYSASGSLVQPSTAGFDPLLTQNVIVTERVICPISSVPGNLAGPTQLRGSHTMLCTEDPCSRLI
Each line names hits and unclear results; the compound was inactive in the other large screens; ! = not active in a repeat. A selection: hits, their analogues and other compounds. The true share with any hit is near 1.8%. Unless noted, no stated cut-off is given here; in the data, active means inhibition above about 50%; inactive means the rest.

COc1ccc2[nH]c3c(c2c1)CCN1C(=O)C(CC(=O)NCCc2ccccn2)C[C@H](C(=O)N2CCOCC2)[C@@]31CCC1CCCC1 (some centres undefined)	none (no result: PKD1 kinase inh, LANA-H2B inh, VLA-4 inh, HDAC3 inhib)
CCC(C)(C)c1nnc(NC(=O)C2CC(=O)N(CCc3ccc(F)cc3)C2)s1 (centres undefined)	none (no result: PKD1 kinase inh)
CN(C(=O)c1ccco1)c1nc(-c2ccccc2)cs1	none (no result: PKD1 kinase inh)
COc1cccc(C(=O)N/N=C/c2ccc(OC3CSC3)cc2)c1	LANA-H2B inh 46
CC(C)(C)c1ccc(Cn2c(=O)cnc3ccccc32)cc1	LANA-H2B inh 17 (no result: PKD1 kinase inh)
Cc1cc(C(=O)NNC(=O)COc2ccccc2Cl)n[nH]1	none (no result: PKD1 kinase inh)
CC(=O)c1ccc(S(=O)(=O)N(C)CCCC(=O)N(C)Cc2c(F)cccc2Cl)cc1	LANA-H2B inh 57.6 (no result: PKD1 kinase inh)
COc1ccc(-n2c(SCC(=O)O)nc3sc4c(c3c2=O)CCCC4)cc1	DSG3 Ab inh 78.9 (no result: PKD1 kinase inh)
CC[C@]12c3[nH]c4cc(CCC(=O)N(C)C)ccc4c3CCN1C(=O)[C@@H](CC(=O)NCCC1=CCCCC1)C[C@@H]2C(=O)N1CCN(C(=O)c2ccco2)CC1	GRK2 aptamer HTS 43 (no result: PKD1 kinase inh, LANA-H2B inh, VLA-4 inh, HDAC3 inhib)
Cc1ccc(NC(=O)CN(C)C(=O)Cn2ncc(Cl)c(Cl)c2=O)cc1	LANA-H2B inh active
C=CCOc1c(Br)cc(CNc2ccc(NC(=O)C(C)C)c(OC)c2)cc1OCC	none (no result: DSG3 Ab inh)
O=C(CSc1ccc2nnc(-c3cccnc3)n2n1)c1ccccc1	PKD1 kinase inh 112 (no result: DSG3 Ab inh)
CC[C@]12c3[nH]c4ccccc4c3CCN1C(=O)C(CC(=O)NC(C)(C)C)C[C@@H]2C(=O)N1CCN(C(=O)C2CC2)CC1 (some centres undefined)	LANA-H2B inh 182.6 (no result: PKD1 kinase inh)
CCOC(=O)c1ccc(NC(=O)CN2C(=O)NC3(CCCCCC3)C2=O)cc1	none
CCn1c(CNC(=O)c2ccccc2F)nnc1SCC(=O)Nc1nncs1	none (no result: PKD1 kinase inh)
Cc1cccc(NC(=O)CSc2ncnc3nc[nH]c23)c1C	DSG3 Ab inh 37
Cc1ccc(N(CC(N)=O)C2SC(=O)NC2=O)cc1 (centres undefined)	LANA-H2B inh 22
CN(Cc1ccccc1)C(=O)c1[nH]cnc1C(=O)N[C@@H](Cc1ccccc1)C(=O)OCc1ccccc1	HDAC3 inhib 33
CC1(C)S[C@@H]2[C@H](NC(=O)C(C(=O)O)c3ccccc3)C(=O)N2[C@H]1C(=O)O (some centres undefined)	LANA-H2B inh 26.8 (no result: HDAC3 inhib, DSG3 Ab inh)
CCC(=O)N(Cc1cc(=O)[nH]c2ccccc12)c1ccc(OC)cc1	none (no result: PKD1 kinase inh)
Cc1ccc(C)c(N(C)C(=O)CCS(=O)(=O)c2cccc3nonc23)c1	none (no result: PKD1 kinase inh, DSG3 Ab inh)
S=C1NC2=C(CCCC2=C2SCCS2)C(c2ccccc2)N1 (centres undefined)	HDAC3 inhib 95
COc1cc(SC)ccc1C(=O)N(Cc1ccccc1)c1ccccn1	none (no result: PKD1 kinase inh)
CCOc1ccc(NC(=O)CCNS(=O)(=O)c2ccc3c(c2)CC(C)N3C(C)=O)cc1 (centres undefined)	none (no result: PKD1 kinase inh)
COc1cccc(C(=O)N2CCN(Cc3ccccn3)CC2)c1	none (no result: PKD1 kinase inh)
Cc1ccc(S(=O)(=O)NC(C(=O)O)c2ccccc2)cc1 (centres undefined)	none
Cc1c(NC(=O)CN2c3ccccc3CC2C)c(=O)n(-c2ccccc2)n1C (centres undefined)	DSG3 Ab inh 102.8
Cc1cccc(NC(=O)[C@@H]2CCCN2S(=O)(=O)c2ccc(Cl)cc2)c1	none (no result: PKD1 kinase inh, DSG3 Ab inh)
O=C(C1CC1)N1CCN(c2ccc(O)cc2)CC1	none (no result: PKD1 kinase inh)
CCN(CC(=O)Nc1c(F)cccc1F)C(=O)c1ccc(C(F)(F)F)cc1	none (no result: PKD1 kinase inh)
Cc1nn(C)cc1C(C(=O)NC1CCCCC1)N(C(=O)Cc1cccs1)c1ccc(F)cc1 (centres undefined)	DSG3 Ab inh -2.6
O=[N+]([O-])c1ccc(OCc2cnc(Cl)s2)c([N+](=O)[O-])c1	DSG3 Ab inh 86.8
COc1ccccc1NC(=O)NCc1nc(-c2ccc(C(F)(F)F)cc2)no1	DSG3 Ab inh 74 (no result: PKD1 kinase inh)
O=C(Nc1ccc2oc(=O)ccc2c1)c1ccc(-c2ccccc2[N+](=O)[O-])o1	DSG3 Ab inh 83.1 (no result: PKD1 kinase inh)
CCN1C[C@@H]2[C@@H]3C(=O)N(C)C(=O)[C@@H]3[C@](Cc3ccccc3)(C(=O)OC)N2C1=NC1CCCCC1	none (no result: PKD1 kinase inh, LANA-H2B inh, VLA-4 inh, HDAC3 inhib)
CCCN(CC(=O)Nc1ccccc1C)C(=O)Cc1c[nH]c2ccccc12	none (no result: GRK2 aptamer HTS, PKD1 kinase inh, LANA-H2B inh, VLA-4 inh, HDAC3 inhib)
O=C1CN(C(=O)c2ccccn2)c2ccccc2N1	none
CC(C)OC(=O)c1ccc(OC(=O)c2cccnc2)cc1	HDAC3 inhib 46.7
O=C(CN1CCN(c2ccccn2)CC1)Nc1cccc(S(=O)(=O)N2CCOCC2)c1	LANA-H2B inh 26 (no result: PKD1 kinase inh)
COc1cc(/C=C/C(=O)OCC(=O)NCCC2=CCCCC2)cc(OC)c1OC	none (no result: PKD1 kinase inh, DSG3 Ab inh)
CCC(C)NC(=O)c1ccc(NS(=O)(=O)c2ccc3[nH]c(=O)[nH]c3c2)cc1 (centres undefined)	none (no result: PKD1 kinase inh)
COc1ccc(C(=O)CSc2ncnc3nc[nH]c23)cc1	DSG3 Ab inh 88 (no result: PKD1 kinase inh)
CCCN(CC(=O)Nc1ccccc1C)C(=O)Cc1c(C)nc2ccccc2c1C	LANA-H2B inh 139.7 (no result: PKD1 kinase inh)
O=C(Nc1cccc([N+](=O)[O-])c1)C1COc2ccccc2O1 (centres undefined)	none (no result: PKD1 kinase inh)
COc1cccc(C2CC(c3cccs3)=NN2S(C)(=O)=O)c1 (centres undefined)	none
Cc1csc(/C(=N/OC(=O)c2ccco2)C(N)=O)n1	HDAC3 inhib 28 (no result: PKD1 kinase inh)
O=C(Nc1ccccc1C(=O)O)c1cccc(S(=O)(=O)Nc2ccc(Br)cc2)c1	LANA-H2B inh 19 (no result: PKD1 kinase inh)
Cc1c(C(N)=O)sc(N)c1C(=O)OC(C)C	none (no result: DSG3 Ab inh)
COc1ccc(C(=O)Oc2ccc(=O)n(-c3ccccc3)n2)cc1	HDAC3 inhib 76
CN(C)CCCN1c2ccccc2CCc2ccc(Cl)cc21	LANA-H2B inh 15
CCN(CC(=O)Nc1ccc(N2CCOCC2)cc1)C(=O)COc1ccccc1OC	LANA-H2B inh 10.5
O=C(Cn1nc(Cc2cccnc2)c2ccccc2c1=O)Nc1ccccc1F	LANA-H2B inh 15.7 (no result: PKD1 kinase inh)
CC[C@]12c3[nH]c4ccccc4c3CCN1C(=O)C(CC(=O)NCC13CC4CC(CC(C4)C1)C3)C[C@@H]2C(=O)N1CCN(C(=O)C2CC2)CC1 (some centres undefined)	LANA-H2B inh active (no result: PKD1 kinase inh)
Cc1nnc2c(NC3CCCCC3)nc3ccccc3n12	none (no result: PKD1 kinase inh)
CN(C(=O)CCc1nnc(-c2ccc(-c3ccccc3)cc2)o1)C1CCOCC1	LANA-H2B inh 15 (no result: PKD1 kinase inh)
O=C1C(=O)N(CCN2CCOCC2)C(c2cccnc2)/C1=C(/O)c1ccc(Cl)cc1 (centres undefined)	none
CC(Oc1ccccc1Cl)C(=O)N1CCCN(C)CC1 (centres undefined)	none (no result: PKD1 kinase inh, DSG3 Ab inh)
O=C(O)c1ccc(O)cc1O	LANA-H2B inh 28 (no result: PKD1 kinase inh)
CCOC(=O)C1(Cc2cccc(Cl)c2)CCCN(C(=O)c2ccc(COC)s2)C1 (centres undefined)	none (no result: PKD1 kinase inh, DSG3 Ab inh)
CC(C)NC(=O)COC(=O)c1cc(F)c(F)cc1Cl	none
N#Cc1ccc2sn(-c3ccccc3)c(=O)c2c1	DSG3 Ab inh 41 (no result: GRK2 aptamer HTS, PKD1 kinase inh, LANA-H2B inh, VLA-4 inh, HDAC3 inhib)
